Measured values from PubChem BioAssay.
“And” between values parts separate entries of the source, which are not always exact repeats. Equal entries are not always repeated. Results filed as inconclusive are left out. For part of these data: Potency and affinity values are given separately. The source made the active and inactive calls. Unless noted, cut-off not given; nearly all actives show AC50 up to about 26 µM.

What was measured:
[1] = rescue of polyQ-huntingtin neuronal dysfunction in worms, whole organism, C. elegans mechanosensory neurons, N-terminal huntingtin (AID 1599); conditions: touch response, stronger effect = higher value
[2] = reducers of polyQ inclusions in PC12 cells, cell-based, NGF-treated PC12, GFPQ80 (AID 1614); conditions: PC12 NGF-treated GFP-polyQ80 inclusion reduction;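 further: lower means fewer inclusions and 0 means no inclusions at all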
[3] = suppressors of polyglutamine aggregation in yeast, 75Q-TubH (AID 1616); conditions: S. cerevisiae 75Q-TubH polyglutamine aggregation suppression; stronger effect = higher value
[4] = hESC survival regulators, cell-based (AID 493140; call rule not given here;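 further: cells exposed to compounds for four days before counting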); conditions: human embryonic stem cell survival screen; stronger effect = higher value
[5] = test system: Hepatitis C virus NS3 helicase; test: HCV NS3 helicase inhibitors, primary screen, biochemical, fluorescence polarization, LOPAC1280 library (AID 687035; in the data active means inhibition above about 37%); conditions: Purified HCV NS3 helicase, Cy5-dT15 ssDNA binding fluorescence polarization; stronger effect = higher value; concentration not given here
[6] = Cy5 fluorescence quenching or enhancement artefacts, artefact control for HCV NS3 helicase inhibitor project, biochemical, LOPAC1280 (AID 687037; call rule not given here); conditions: Cy5-DNA-NS3h complex fluorescence interference counterscreen
[7] = growth inhibition of DIPG glioma cells, dose response, cell-based, SU-DIPG-XVII, MIPE5.0, CellTiter-Glo, qHTS (AID 1347060); conditions: SU-DIPG-XVII viability, CellTiter-Glo ATP luminescence;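 on AC50: cells exposed to compound for 48 hours before viability readout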
[8] = growth inhibition of DIPG glioma cells, dose response, cell-based, SU-DIPG-XIII, MIPE4.0, CellTiter-Glo, qHTS (AID 1347061; cut-off not given, nearly all actives have AC50 up to about 37 µM;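 further: cells exposed to compound for 48 hours before readout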); conditions: SU-DIPG-XIII viability, CellTiter-Glo ATP luminescence
[9] = growth inhibition of DIPG glioma cells, dose response, cell-based, JHH-DIPG-1, MIPE4.0, CellTiter-Glo, qHTS (AID 1347062; cut-off not given, nearly all actives have AC50 up to about 27 µM;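 on AC50: cells exposed to compound for two days before readout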); conditions: JHH-DIPG-1 viability, CellTiter-Glo ATP luminescence
[10] = growth inhibition of DIPG glioma cells, dose response, cell-based, SU-DIPG-IV, MIPE4.0, CellTiter-Glo, qHTS (AID 1347063; cut-off not given, nearly all actives have AC50 up to about 30 µM;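 further: compound exposure lasted 48 hours before the viability readout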); conditions: SU-DIPG-IV viability, CellTiter-Glo ATP luminescence
[11] = viability loss in pontine glioma line – cell-based, SU-DIPG-XXV, MIPE5.0, CellTiter-Glo, qHTS, dose response (AID 1347065); conditions: CellTiter-Glo ATP luminescence;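 further: cells exposed to compound for 48 hours before ATP readout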
[12] = JHH-DIPG-1 glioma cell viability, MIPE5.0 library, CellTiter-Glo luminescence, qHTS (AID 1347067); conditions: JHH-DIPG-1 glioma viability, CellTiter-Glo ATP luminescence;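 further: cells exposed to compound for 48 hours before readout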
[13] = SU-DIPG-XXV glioma cell viability, MIPE5.0 library, qHTS (AID 1347068; cut-off not given, nearly all actives have IC50 up to about 30 µM)
[14] = phospholipid biosynthesis inhibitors in animal cells, primary screen, cell-based, LOPAC library, screen 4 (AID 1347384; call rule not given here); conditions: phospholipid biosynthesis inhibition screen, at 10 µM
[15] = LFS_MB_1R medulloblastoma cell growth inhibition, synergistic combos for chromothripsis tumors, cisplatin or BGB combos (AID 1671452; in the data active means inhibition above about 80%;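 further: cells exposed for 96 hours before readout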); conditions: LFS_MB_1R medulloblastoma cells, stronger effect = higher value
[16] = MDA-MB-436 breast carcinoma cell growth inhibition, synergistic combos for chromothripsis tumors, BGB or cisplatin combos (AID 1671458; call rule not given here;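 further: cells exposed for 96 hours; 0% = vehicle DMSO and 100% = killing by high DMSO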); conditions: MDA-MB-436 breast carcinoma growth inhibition, drug combinations, stronger effect = higher value
[17] = growth inhibition of BT084 medulloblastoma cells, cell-based, ICGC_MB145, cisplatin and BGB IC40 combos (AID 1671461; in the data active means inhibition above about 80%;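 further: cells exposed to drugs for 96 hours; 0% = vehicle DMSO and 100% = high DMSO full killing control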); conditions: drug combinations, stronger effect = higher value
[18] = growth inhibition of RCMB18 medulloblastoma cells, cell-based, cisplatin and BGB IC40 combos (AID 1671462; in the data active means inhibition above about 80%;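 further: cells exposed to compound for four days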); conditions: stronger effect = higher value
[19] = growth inhibition of CRL1545 osteosarcoma cells, cell-based, cisplatin and BGB IC20 combos (AID 1671464; in the data active means inhibition above about 80%;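 further: cells exposed to compound for 96 hours before readout; 0% = vehicle DMSO and 100% = high DMSO killing control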); conditions: stronger effect = higher value
[20] = SU-DIPG-VI glioma cell viability, MIPE4.0 library, CellTiter-Glo luminescence, qHTS (AID 1347066; cut-off not given, nearly all actives have AC50 up to about 30 µM;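 further: cells exposed to compound for 48 hours before readout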); conditions: CellTiter-Glo ATP luminescence
[21] = measured here: combination with cisplatin, at 0.5 µM

Structure (SMILES): Nc1nc2c(ncn2COCCO)c(=O)[nH]1
- rescue above control [1]: 0.24
- inclusion score [2]: 2
- aggregation suppression score [3]: 1.27
- survival [4]: 18.2 (inactive)
- inhibition [5]: -2% (inactive)
- fluorescence ratio (interference) [6]: 1 (inactive)
- outcome [7]: inactive
- outcome [8]: inactive
- outcome [9]: inactive
- outcome [10]: inactive
- outcome [11]: inactive
- outcome [12]: inactive
- outcome [13]: inactive
- outcome [14]: inactive
- inhibition ([15]; at 0.5 µM): -33.9% (inactive) and -12.8% (inactive)
- inhibition ([15]; measured here: combination with BGB IC40, at 0.05 µM): -30% and -19.3%
- inhibition [15, 21]: -22.8% and -6.62%
- inhibition ([15]; measured here: combination with cisplatin, at 5 µM): -40.1% and -62.2%
- inhibition ([16]; at 0.5 µM): -28.5% (inactive) and -3.5% (inactive)
- inhibition ([16]; measured here: BGB combination, at 0.5 µM): -28% and -11%
- inhibition ([16]; measured here: BGB combination, at 5 µM): -21.3% and -10.7%
- inhibition ([16]; measured here: cisplatin combination, at 0.5 µM): -47.5% and -0.282%
- inhibition ([16]; measured here: cisplatin combination, at 5 µM): -36.3% and -17.4%
- inhibition ([17]; at 0.5 µM): -21.3% (inactive) and -1.95% (inactive)
- inhibition ([17]; cisplatin combination, at 0.5 µM): -12.5% and -17.2%
- inhibition ([17]; cisplatin combination, at 5 µM): -6.79% and -8.03%
- inhibition ([17]; measured here: BGB IC40 combination 0.05 uM, at 0.05 µM): -1.08% and -21.3%
- inhibition ([17]; single agent, at 5 µM): -0.642% and -9.5%
- inhibition ([18]; at 0.5 µM): -24.6% (inactive) and -1.99% (inactive)
- inhibition ([18]; cisplatin combo, at 5 µM): -16.8% and -20.6%
- inhibition ([18]; measured here: BGB IC40 combination, at 0.05 µM): -28.4% and 4.2%
- inhibition [18, 21]: -35.4% and 12.7%
- inhibition ([18]; single agent, at 5 µM): -21.5% and -6.99%
- inhibition ([19]; at 0.5 µM): -37.7% (inactive) and -21.2% (inactive)
- inhibition ([19]; measured here: with BGB IC20 combination, at 0.5 µM): -17.4% and -24.8%
- inhibition ([19]; measured here: with cisplatin IC20 combination, at 0.5 µM): -51.3% and -21.4%
- inhibition ([19]; single agent, at 0.05 µM): -59.2% and 3.53%
- inhibition ([19]; single agent, at 5 µM): -38.1% and -22.9%

Structure (SMILES): N=C(N)c1ccc(OCCCCCOc2ccc(C(=N)N)cc2)cc1
- rescue above control [1]: 0
- aggregation suppression score [3]: 0.265
- survival [4]: 0.583 (inactive)
- outcome [9]: inactive
- AC50 [11]: 11.8 µM (active)
- outcome [20]: inactive
- outcome [14]: inactive

Structure (SMILES): CN(C)CCCN1c2ccccc2CCc2ccc(Cl)cc21
- aggregation suppression score [3]: 0.939
- survival [4]: 4.17 (inactive)
- inhibition [5]: -4% (inactive)
- fluorescence ratio (interference) [6]: 1 (inactive)
- outcome [7]: inactive
- AC50 [8]: 0.662 µM (active)
- AC50 [9]: 9.35 µM (active)
- AC50 [10]: 18.7 µM (active)
- outcome [13]: inactive
- outcome [14]: inactive

Structure (SMILES): CCN(CCO)CCCC(C)Nc1ccnc2cc(Cl)ccc12 (stereo unspecified)
- rescue above control [1]: -3.82
- inclusion score [2]: 1.5
- aggregation suppression score [3]: 1.3
- outcome [7]: inactive
- outcome [8]: inactive
- outcome [9]: inactive
- outcome [10]: inactive
- outcome [20]: inactive
- outcome [12]: inactive
- outcome [13]: inactive

Structure (SMILES): CC1Cc2ccccc2N1NC(=O)c1ccc(Cl)c(S(N)(=O)=O)c1 (stereo unspecified)
- rescue above control [1]: 19
- inclusion score [2]: 2
- aggregation suppression score [3]: 1.3
- outcome [7]: inactive
- outcome [8]: inactive
- outcome [9]: inactive
- outcome [10]: inactive
- outcome [12]: inactive
- outcome [13]: inactive

Structure (SMILES): Oc1c(Cl)cc(Cl)c2cccnc12
- aggregation suppression score [3]: -0.164
- AC50 [7]: 16.6 µM (active)
- AC50 [8]: 18.7 µM (active)
- AC50 [10]: 26.4 µM (active)
- AC50 [11]: 26.3 µM (active)
- AC50 [20]: 18.7 µM (active)
- AC50 [12]: 2.95 µM (active)

Structure (SMILES): N[C@@H]1CONC1=O
- rescue above control [1]: -2.84
- inclusion score [2]: 2
- aggregation suppression score [3]: 1.32
- survival [4]: 4.33 (inactive)
- inhibition [5]: -2% (inactive)
- fluorescence ratio (interference) [6]: 0.9 (inactive)
- outcome [7]: inactive
- outcome [8]: inactive
- outcome [9]: inactive
- outcome [10]: inactive
- outcome [11]: inactive
- outcome [20]: inactive
- outcome [12]: inactive
- outcome [13]: inactive
- outcome [14]: inactive
